# Results: PubChem BioAssay (NCATS)
# Records with an inconclusive call do not appear.
# Experiment: qHTS for identification of novel therapeutic agents for treatment of microphthalmiaassociated transcription factor (MiT) renal cell carcinoma (RCC) (AID 1963991)
# Details: TFE3-RCC UOK109 viability, CellTiter-Glo, 48 h; measured here: UOK109 Z-AUC; stronger effect = lower value
# Summary of the method: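 Viability of three TFE3-fusion renal carcinoma lines measured by CellTiter-Glo after 48 h treatment with each of 1912 compounds at 11 concentrations. Responses scaled between DMSO (100%) and empty wells (0%) before curve fitting.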
row,SMILES,z-score
1,C[C@@H](NCCCc1cccc(C(F)(F)F)c1)c1cccc2ccccc12,1.16
2,N[C@@H](Cc1ccc(O)c(O)c1)C(=O)O,0.912
3,CCn1cc(C(=O)O)c(=O)c2cc(F)c(N3CCN(C)CC3)cc21,0.77
4,O=c1oc2c(O)c(O)cc3c(=O)oc4c(O)c(O)cc1c4c23,1.02
5,O=C(O)c1cn(C2CC2)c2cc(N3CCNCC3)c(F)cc2c1=O,1.77

# Same assay, conditions: TFE3-RCC viability, CellTiter-Glo, 48 h; measured here: UOK124 Z-AUC; stronger effect = lower value
row,SMILES,z-score
1,C[C@@H](NCCCc1cccc(C(F)(F)F)c1)c1cccc2ccccc12,0.808
2,N[C@@H](Cc1ccc(O)c(O)c1)C(=O)O,0.453
3,CCn1cc(C(=O)O)c(=O)c2cc(F)c(N3CCN(C)CC3)cc21,0.298
4,O=c1oc2c(O)c(O)cc3c(=O)oc4c(O)c(O)cc1c4c23,0.807
5,O=C(O)c1cn(C2CC2)c2cc(N3CCNCC3)c(F)cc2c1=O,0.661
